Results from PubChem BioAssay AID463173 (ICCB-Longwood Screening Facility, Harvard Medical School, 2010).
The whole screen tested about 52,000 compounds, of which about 1,700 (3.3%) were called active. No stated cut-off is given here; in the data, active means survival mostly below about 52% (no sharp cut-off); inactive means mostly above about 56%. The full list was thinned out, with actives kept by preference.

System: Wild type
Experiment: S. aureus survival, RN4220 and DeltatarO strains – OD600, teichoic acid synthesis inhibitors, primary screen (AID 463173)
Conditions: S. aureus RN4220 wild type/DeltatarO growth, OD600, 18 h, hits give low values, screened at 18.75 µg/mL (by protocol)

| SMILES | survival |
| --- | --- |
| COC(=O)c1cccc(NC(=O)c2nsc3ccccc23)c1 | 0% (active) |
| Fc1ccccc1Nc1ncnc2c1nc1n2CCCCC1 | 74% (inactive) |
| CCOC(=O)c1c(NC(=O)COc2cccc(C(F)(F)F)c2)sc2c1CCC(C)C2 (centres undefined) | 74% (inactive) |
| CCOC(=O)c1c(NC(=O)c2ccc(OC)c(OC)c2)sc2c1CCCCC2 | 69% (inactive) |
| Cc1ccc2oc(-c3cc(NC(=O)/C=C/c4ccco4)ccc3Cl)nc2c1 | 25% (inactive) |
| CCCc1nn2c(=O)cc(COC(=O)c3cccc(NC(=O)c4ccc(OCC)cc4)c3)nc2s1 | -2% (active) |
| CCc1cccc2c(-c3ccccc3)nc(SCC(=O)Nc3ccc(OC)cc3)nc12 | 98% (inactive) |
| Cc1cc(C)n(CCc2nc3c4ccccc4nc(N4CCN(c5cccc(C)c5C)CC4)n3n2)n1 | 74% (inactive) |
| CC(C)(C)OC(=O)N1CCC(c2c(C(=O)NCc3ccc4c(c3)OCO4)cnn2-c2ccccc2Cl)CC1 | 75% (inactive) |
| Oc1c(C(c2ccccc2)N2CCC3(CC2)OCCO3)sc2nc(-c3ccco3)nn12 (centres undefined) | 73% (inactive) |
| O=C(CC1(O)C(=O)N(CCc2ccccc2)c2ccc(Br)cc21)c1ccc(F)cc1 (centres undefined) | 4% (active) |
| CCC(=O)N1c2ccc(S(=O)(=O)CCC(=O)NCc3ccccc3OC)cc2CC1C (centres undefined) | 87% (inactive) |
| COc1ccc(NC(=O)c2cn(-c3ccccc3)nc2-c2ccc(C)cc2)cc1 | 93% (inactive) |
| CCC(=O)C1=C(c2ccc(OC)c(OC)c2)N(C(=O)CC)n2c(nnc2-c2ccc(C)cc2)S1 | 74% (inactive) |
| COc1ccc(CCNC(=O)CCc2c(C)nc3c(-c4ccc(F)cc4)c(C)nn3c2C)cc1OC | 137% (inactive) |
| COc1ccc(-c2cn3cccnc3n2)cc1NC(=O)c1ccccc1C(F)(F)F | 69% (inactive) |
| Cc1ccc(Cl)cc1-n1ncc2c(N3CCN(Cc4ccccc4)CC3)ncnc21 | 120% (inactive) |
| Cc1ccc(S(=O)(=O)N2CCN(Cc3ccccc3Cl)CC2)cc1 | 19% (active) |
| COc1ccc(OCC(=O)N2CCN(C(=O)c3ccc(OC)c(OC)c3)CC2)cc1 | 134% (inactive) |
| Cc1cccc(N2CCN(c3ncnc4c3cnn4-c3ccc(Cl)cc3)CC2C)c1 (centres undefined) | 83% (inactive) |
| O=C(NCc1ccc(Cl)cc1)C(=O)NCC(c1ccco1)S(=O)(=O)c1cccs1 (centres undefined) | 76% (inactive) |
| COc1cccc(N2CC(NC(=O)COc3ccc4ccccc4c3)CC2=O)c1 (centres undefined) | 94% (inactive) |
| O=C(c1cc(-c2ccccc2)on1)N1CCCCC1 | 113% (inactive) |
| Cc1cn2c(=O)cc(COc3ccc(NC(=O)c4cccc(F)c4)cc3)nc2s1 | 122% (inactive) |
| COc1ccccc1CNC(=O)CN1C(=O)CSc2ccc(S(=O)(=O)N3CCCCC3)cc21 | 83% (inactive) |
| CCc1ccc(C2C(C(=O)Nc3ccccc3OC)=C(C)Nc3c(C(=O)Nc4ccc(C)cc4)cnn32)cc1 (centres undefined) | 74% (inactive) |

| SMILES | survival |
| --- | --- |
| CC(C)OCCCn1c(=O)c2ccccc2n2c(-c3ccccc3F)nnc12 | 88% (inactive) |
| CCc1cccc(C)c1NC(=O)c1cc(C)nc2c1c(C)nn2-c1cccc(Cl)c1C | 78% (inactive) |
| Cc1ccccc1C(=O)Nc1sc2c(c1C(=O)N1CCC(C)CC1)CCC(C)C2 (centres undefined) | 0% (active) |
| O=C(c1ccccc1)N1CCc2cc(CNS(=O)(=O)c3ccc(Cl)s3)ccc21 | 66% (inactive) |
| Cc1ccc(-c2nc(S(=O)(=O)c3ccc(C)cc3)c(N3CCCCC3)o2)cc1 | 0% (active) |
| CCc1ccc(NC(=O)CC(NCc2cccnc2)C(=O)O)cc1 (centres undefined) | 74% (inactive) |
| CCOc1ccccc1C(=O)Nc1c(NC)c2ccccc2oc1=O | 76% (inactive) |
| O=C(CSc1nc2c([nH]c3ccccc32)c(=O)n1-c1ccc(F)cc1)NCc1ccco1 | 88% (inactive) |
| Cc1cc(NC(=O)C(C)(C)Oc2ccc(Cl)cc2)cc(-c2nc3ncccc3o2)c1O | 92% (inactive) |
| CCOc1ccc(Cn2nnc3c(=O)[nH]c(C4CCN(C(=O)c5ccccc5)CC4)nc32)cc1 | 3% (active) |
| Cc1ccc(C2=NN(CC(=O)NCCC(C)C)C(=O)CC2)cc1 | 10% (active) |
| COc1ccc(C(=O)Nc2ccccc2-c2nc3ccccc3s2)cc1OC | -6% (active) |
| C#CCn1c(O)c(N=NC(=O)c2ccncc2)c2cc(Br)ccc21 | 110% (inactive) |
| O=C(NC1CCCCC1)c1ccco1 | 102% (inactive) |
| CCc1nn(CC(=O)NCCc2ccc(OC)c(OC)c2)c(=O)c2cc3occc3n12 | 147% (inactive) |
| CCC(=O)C1=C(c2ccc(F)cc2)N(C(=O)CC)n2c(nnc2-c2ccc(OC)cc2)S1 | 53% (inactive) |
| O=C(CC(c1ccccc1)c1cc(Br)ccc1O)NCC1(c2ccccc2)CCCC1 (centres undefined) | 63% (inactive) |
| Cc1ccc(C)c(N2CCN(C(=O)C3CCN(S(=O)(=O)c4cn(C)cn4)CC3)CC2)c1 | 75% (inactive) |
| CSc1nnc(COc2ccc(Cl)cc2)n1C | 101% (inactive) |
| CC1CCN(c2ccc(-c3cccc(NS(=O)(=O)c4ccc(Cl)s4)c3)nn2)CC1 | 71% (inactive) |
| CCc1ccc(/C=C(/C#N)c2nc(-c3ccc(C)cc3)cs2)cc1 | -2% (active) |
| O=C(NCCc1ccc(Cl)cc1)c1ccc2c(c1)N(Cc1ccc(F)cc1)C(=O)CS2 | 10% (active) |
| COc1ccc(-c2nc(SCC(=O)NC(C)CCc3ccccc3)n[nH]2)cc1 (centres undefined) | -1% (active) |
| CCOC(=O)C1CCN(c2c(C(=O)c3ccc(OCC)cc3)cnc3ccc(OC)cc23)CC1 | 0% (active) |
| CN1CCc2c(sc(NC(=O)CSc3ccccc3)c2-c2nc3ccccc3s2)C1 | 80% (inactive) |
| N#CSc1ccc2nc(N)sc2c1 | 93% (inactive) |

| SMILES | survival |
| --- | --- |
| Cc1ccc(CN2C(=O)C(=O)c3cc(Br)cc(C)c32)cc1 | 40% (inactive) |
| CN1CN2C(=O)N3CN(C)CN4C(=O)N(C1)C2C34 (centres undefined) | 110% (inactive) |
| Cc1ccc2nc(Nc3cccc(Cl)c3C)c(-n3nc(C)cc3C)nc2c1 | 131% (inactive) |
| Cc1ccc(OCCn2c(CCNC(=O)C3CCCCC3)nc3ccccc32)cc1 | 65% (inactive) |
| CCC(=O)C1=C(c2ccc(F)cc2)N(C(=O)CC)n2c(nnc2C2CCCCC2)S1 | 78% (inactive) |
| CCCCc1ccc(Nc2ncnc3c2cnn3-c2ccc(C)cc2)cc1 | -1% (active) |
| Cc1ccc2c(c1)cc1c(=O)n(Cc3ccc(Cl)cc3)nc(C)n12 | 97% (inactive) |
| Cc1ccccc1CSc1nc(-c2cccc(F)c2)nc2c1Cc1c(CO)cnc(C)c1O2 | 85% (inactive) |
| Cc1nc2nc(SCC(=O)NCc3ccccc3)nn2c(C)c1Cc1ccccc1 | 0% (active) |
| N#Cc1c(-n2ncnc2-c2cccc(Br)c2)sc2c1CCCCC2 | 45% (inactive) |
| CCOC(=O)c1c(C)[nH]c(C)c1S(=O)(=O)N1CCC(C(=O)NCc2ccc(F)cc2)CC1 | 1% (active) |
| Cc1cc(=O)n2nc(N(C)CC(=O)NCc3ccc(Cl)cc3)sc2n1 | 85% (inactive) |
| O=C(Cn1c(C(=O)NC2CCCCC2)cc2sccc21)c1ccccc1 | 136% (inactive) |
| CCOc1ccccc1Nc1cc(-c2ccccc2)nc(C)n1 | 78% (inactive) |
| Cc1ccccc1CN1C(=O)c2ccccc2Sc2ccc(C(=O)N3CCCC3)cc21 | 85% (inactive) |
| COc1ccc(CNCCNC(=O)c2cccs2)c(OC)c1OC | 108% (inactive) |
| Cc1ccc(C)c(NC(=O)C(CC(C)C)N2Cc3ccccc3C2=O)c1 (centres undefined) | 159% (inactive) |
| CS(=O)(=O)Nc1ccc2c(c1)OCO2 | 94% (inactive) |
| CCn1c(SCC(=O)N(C2CCCCC2)C2CCCCC2)nnc1C(C)C | 100% (inactive) |
| CCCCNc1cc(N2CCN(C3CCCCC3)CC2)c2noc3c2c1C(=O)c1ccccc1-3 | -1% (active) |
| Cc1c(C(=O)NCc2ccc(N(C)C)cc2)oc2c1-c1nn(Cc3cccc(Cl)c3)cc1CC2 | 91% (inactive) |
| COCCn1c(SCC(=O)Nc2sc(C)c(C)c2C#N)nnc1C(C)C | 103% (inactive) |
| O=C(NCCCN1CCCCC1)c1cc(Sc2ccc(Cl)cc2)nc2ccccc12 | -1% (active) |
| NCC(O)CN1CCN(Cc2ccccc2)CC1 (centres undefined) | 105% (inactive) |
| CCc1cccc(NC(=O)Cn2c(C(=O)OC)cc3occc32)c1 | 83% (inactive) |
| COc1ccc(-c2noc(COc3ccc(Br)cc3C)n2)cc1OC | 11% (active) |

| SMILES | survival |
| --- | --- |
| Cc1sc2c(c1C)c(=O)n(CCc1ccccc1)c(=O)n2Cc1ccc(F)cc1 | 50% (inactive) |
| Cc1ccc(-n2nnnc2CNC(=O)c2cc(C(F)(F)F)cc(C(F)(F)F)c2)cc1C | -3% (active) |
| Cc1cn2c(=O)c(S(=O)(=O)NCCc3ccc(Cl)cc3)c(C)nc2s1 | 88% (inactive) |
| O=C(OCc1cc(=O)n2nc(C3CC3)sc2n1)c1ccc(NC(=O)c2ccccc2Cl)cc1 | 99% (inactive) |
| Cc1ccc2oc3c(c(=O)c2c1)C(c1ccccc1F)N(CCCN1CCOCC1)C3=O (centres undefined) | 71% (inactive) |
| COc1cccc(NC(=O)CSc2nnc(-c3cccc(OC)c3)o2)c1 | 90% (inactive) |
| COc1ccc2c(c1)c1c(c(=O)n(CCc3ccccc3)c(=O)n1Cc1ccc(Cl)cc1)n2C | 63% (inactive) |
| Cc1cccc(C(=O)N2CCc3cc(CNC(=O)c4ccnn4C)ccc32)c1 | 90% (inactive) |
| COc1ccc(CCNC(=O)CSc2nc(-c3ccc(F)cc3)cc(C(F)(F)F)n2)cc1OC | 97% (inactive) |
| O=C(NCCc1nc2ccccc2n1Cc1ccc(Cl)cc1Cl)c1ccco1 | 76% (inactive) |
| COc1ccc(NC(=O)c2ccco2)cc1NC(=O)c1cc(Cl)ccc1OC | 65% (inactive) |
| COc1ccc(CCNC(=O)CSc2nc3ccccc3nc2Cc2ccc(Cl)cc2)cc1OC | 10% (active) |
| CN(C)S(=O)(=O)c1ccc(S(=O)(=O)N2CCC(c3nc4c(nnn4Cc4cccc(F)c4)c(=O)[nH]3)CC2)cc1 | 113% (inactive) |
| CCOc1ccc(-c2nc(SCC(=O)Nc3cc(F)ccc3F)n3[nH]c(=O)cc3n2)cc1 | 77% (inactive) |
| O=C(Nc1ccc(OCc2cc(=O)n3c4c(sc3n2)CCCC4)cc1)c1cccc(F)c1 | 78% (inactive) |
| Cc1ccc2nc(-c3cccc(NC(=O)c4ccc(Br)o4)c3)oc2c1 | 7% (active) |
| Cc1cccc(NC(=O)C2CCN(S(=O)(=O)c3ccc4c(c3)CCCN4C(=O)C3CCC3)CC2)c1 | 74% (inactive) |
| COc1cccc(C2CC(=O)Nc3c2ccc(C)c3C)c1OC (centres undefined) | 87% (inactive) |
| CCN(CC)C(=O)c1sc2c(c1C)c(=O)n(-c1ccc(Cl)c(Cl)c1)c(=O)n2Cc1cc(=O)n2ccccc2n1 | 118% (inactive) |
| O=C(CC(c1cccs1)N1Cc2ccccc2C1=O)Nc1ccccc1F (centres undefined) | 73% (inactive) |
| Cc1cccc(C)c1OCCn1c(CCNC(=O)C2CCCCC2)nc2ccccc21 | 65% (inactive) |
| COc1ccc(CCNc2nc3c(-c4cccc(C(F)(F)F)c4)nnn3c3ccccc23)cc1OC | 83% (inactive) |
| CCOc1ccc(NC(=O)CN2CCSc3ccc(S(=O)(=O)N4CCCC4)cc32)cc1 | 67% (inactive) |
| CCOc1ccc(C(=O)Nc2ccc(-c3cc4ccccc4oc3=O)cc2)cc1Br | 75% (inactive) |
| Cc1ccc(N2CC(NC(=O)CCCc3ccccc3)CC2=O)cc1 (centres undefined) | 53% (inactive) |
| C1CN(C(N2CCOCC2)N2CCOCC2)CCO1 | 104% (inactive) |
